Reference: PubChem BioAssay (Tox21)
Active and inactive are the calls of the source. Where a call stands in place of a potency, no number is given. Unless noted, calls follow the shape of the full dose curve. Positions of bridges follow the written chain, without caps; N, C: chain ends. Residues, ends and D or L forms follow the SMILES beside them.

test system: thyroid hormone receptor (rat, GH3 cells); assay: qHTS assay to identify small molecule agonists of the thyroid receptor (TR) signaling pathway (AID 743066); conditions: GH3.TRE-Luc cells, TR agonist luciferase, 24 h; series mostly up to 83.9 µM

Row | Structure (SMILES) | Potency
1 | CC(CCc1ccc(O)cc1)NCC(O)c1ccc(O)cc1 (stereo not given) | inactive
2 | CC(=O)O[C@]1(C(C)=O)CC[C@H]2[C@@H]3CCC4=CC(=O)CC[C@]4(C)[C@@]3(F)[C@@H](O)C[C@@]21C | inactive
3 | NCCCC[C@H](NC(=O)[C@@H]1CCCN1C(=O)[C@@H]1CSSC[C@H](NC(=O)CNC(=O)CNC(=O)CN)C(=O)N[C@@H](Cc2ccc(O)cc2)C(=O)N[C@@H](Cc2ccccc2)C(=O)N[C@@H](CCC(N)=O)C(=O)N[C@@H](CC(N)=O)C(=O)N1)C(=O)NCC(N)=O (H-GGGCYFQNCPKG-NH2; disulfide 4-9) | inactive
4 | CC(C)(C)c1ccc(CN2CCN(C(c3ccccc3)c3ccc(Cl)cc3)CC2)cc1 (stereo not given) | inactive

molecular target: Estrogen receptor (Homo sapiens) (UniProt P03372); assay: qHTS assay to identify small molecule antagonists of the estrogen receptor alpha (ER-alpha) signaling pathway (AID 743069; active = well fitted curve in the direction sought with a large enough effect in the signal ratio in the repeat runs, not every such curve was filed as active; inconclusive = weak or mixed curves, or effect the other way; inactive = no such curve, though single readings can be large or run the other way; the % refers to the signal ratio; also: potency is read from the fitted curve at half-maximal effect); conditions: HEK293 ER-alpha-UAS-bla, beta-lactamase ratio, antagonist mode; series mostly up to 69.4 µM
Sequence (P03372 whole entry, looked up): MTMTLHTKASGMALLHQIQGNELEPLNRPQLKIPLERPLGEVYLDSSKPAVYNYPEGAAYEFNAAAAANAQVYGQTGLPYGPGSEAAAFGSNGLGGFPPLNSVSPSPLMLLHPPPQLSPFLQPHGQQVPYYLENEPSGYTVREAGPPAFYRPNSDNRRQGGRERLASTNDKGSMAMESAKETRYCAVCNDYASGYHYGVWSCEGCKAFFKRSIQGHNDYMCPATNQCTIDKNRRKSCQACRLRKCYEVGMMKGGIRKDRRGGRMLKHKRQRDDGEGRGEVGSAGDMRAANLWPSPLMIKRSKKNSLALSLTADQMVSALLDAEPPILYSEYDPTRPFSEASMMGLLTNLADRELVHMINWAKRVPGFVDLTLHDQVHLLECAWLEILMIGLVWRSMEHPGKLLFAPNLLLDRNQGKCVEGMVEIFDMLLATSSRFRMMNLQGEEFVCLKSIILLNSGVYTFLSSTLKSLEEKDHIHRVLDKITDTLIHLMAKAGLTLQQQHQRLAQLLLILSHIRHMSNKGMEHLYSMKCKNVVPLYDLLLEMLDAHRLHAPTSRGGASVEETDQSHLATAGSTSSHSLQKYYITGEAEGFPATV
How it was run: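 ER-alpha-UAS-bla GripTite HEK293 line; 2% charcoal-stripped FBS overnight; plated, 4 hr 37C/5% CO2; cpd in DMSO + 17beta-estradiol, 18 hr 37C; LiveBLAzer B/G FRET substrate 2 hr RT; fluorescence intensity.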

Row | Structure (SMILES) | Potency
5 | O=C(OC1C[C@@H]2CC3C[C@H](C1)N2CC3=O)c1c[nH]c2ccccc12 (stereo not given in full) | inactive
6 | C=C1CC[C@@H]2[C@](C)(CO)[C@H](O)CC[C@@]2(C)[C@@H]1C/C=C1/C(=O)OC[C@H]1O | inactive
7 | CCCCCCCCCCCCCCCCSCC(COC)COP(=O)([O-])OCC[N+](C)(C)C (stereo not given) | 21.3 µM [inhibitor] (active)
8 | C=C1C(=O)O[C@H]2[C@H]1CC/C(C)=C\CC[C@@]1(C)O[C@@H]21 | inactive
9 | CC(C(=O)O)c1ccc(N2Cc3ccccc3C2=O)cc1 (stereo not given) | inactive
10 | C[C@H](/C=C/[C@H](C)C(C)(C)O)[C@H]1CC[C@H]2/C(=C/C=C3C[C@@H](O)C[C@H](O)C3)CCC[C@]12C | 23.9 µM [inconclusive] (active)

test system: not listed separately; assay: qHTS assay to identify small molecule antagonists of the estrogen receptor alpha (ER-alpha) signaling pathway - cell viability counter screen (AID 743074); conditions: ERalpha-bla HEK293 viability, CellTiter-Glo luminescence, 18 h; series mostly up to 69.4 µM;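 also: HEK293 cells carrying ER-alpha-UAS-bla reporter stimulated with 17beta-estradiol; nearly all actives have a fitted effect of over 45% in size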; also: potency is read from the fitted curve at half-maximal effect

Row | Structure (SMILES) | Potency
11 | COc1ccc(-c2noc(CC(=O)O)c2-c2ccc(OC)cc2)cc1 | inactive
12 | O=C(OC1C[C@@H]2CC3C[C@H](C1)N2CC3=O)c1c[nH]c2ccccc12 (stereo not given in full) | inactive
13 | Cn1c(O)c(N=NC(N)=S)c2ccccc21 | inactive
14 | CN1c2cc(O)c(N=NC(N)=O)cc2CC1S(=O)(=O)O (stereo not given) | inactive
15 | CSc1nc2cc(Oc3cccc(Cl)c3Cl)c(Cl)cc2[nH]1 | 23.9 µM (active)
16 | CC(C)(C)NCC(O)c1ccc(O)c(CO)n1 (stereo not given) | inactive
17 | CCCCCCCCCCCCCCCCCCCCCC(=O)Nc1ccn([C@@H]2O[C@H](CO)[C@@H](O)[C@@H]2O)c(=O)n1 | inactive
18 | COc1ccc(CC2c3cc(OC)c(OC)cc3CC[N+]2(C)CCC(=O)OCCCCCOC(=O)CC[N+]2(C)CCc3cc(OC)c(OC)cc3C2Cc2ccc(OC)c(OC)c2)cc1OC (stereo not given) | inactive
19 | CC#CCC(C)[C@H](O)/C=C/[C@@H]1[C@H]2c3cccc(CCCC(=O)O)c3O[C@H]2C[C@H]1O (stereo not given in full) | inactive
20 | CCC(=O)Oc1ccc2c(c1)CC[C@@H]1[C@@H]2CC[C@]2(C)[C@@H](OC(=O)CC)CC[C@@H]12 | inactive
21 | CCCCC(C)(O)C/C=C/[C@H]1[C@H](O)CC(=O)[C@@H]1CCCCCCC(=O)OC (stereo not given in full) | inactive
22 | CN1CCN2c3ncccc3Cc3ccccc3C2C1 (stereo not given) | inactive
23 | CCC(=O)O[C@H]1CC[C@H]2[C@@H]3CCc4cc(O)ccc4[C@H]3CC[C@]12C | inactive
24 | CCOc1ccc(N=Nc2ccc(N)cc2N)cc1 | inactive
25 | CCCCCCCCCCCCCCCCCC(=O)OCC(C)O (stereo not given) | inactive
26 | O=P(O)(O)C(Sc1ccc(Cl)cc1)P(=O)(O)O | inactive
27 | O=C(CCCN1CCC(n2c(=S)[nH]c3ccccc32)CC1)c1ccc(F)cc1 | inactive
28 | C/C1=C2N=C(/C=C3N=C(/C(C)=C4\[N-][C@@](C)([C@@H]5N=C1[C@](C)(CCC(=O)NCC(C)OP(=O)(O)O[C@H]1[C@@H](O)[C@@H](n6cnc7cc(C)c(C)cc76)O[C@@H]1CO)[C@H]5CC(N)=O)[C@@](C)(CC(N)=O)[C@@H]4CCC(N)=O)[C@@](C)(CC(N)=O)[C@@H]\3CCC(N)=O)C(C)(C)[C@@H]/2CCC(N)=O.CC(=O)O.[Co] (stereo not given in full) | inactive
29 | C=C1CC[C@@H]2[C@](C)(CO)[C@H](O)CC[C@@]2(C)[C@@H]1C/C=C1/C(=O)OC[C@H]1O | inactive
30 | CC(=O)Nc1c(I)c(C(=O)O)c(I)c(N(C)C(C)=O)c1I | inactive
31 | CC(=O)Oc1cccc(C(=O)O)c1OC(C)=O | inactive
32 | CC(C)NCC(O)COc1ccccc1-n1cccc1 (stereo not given) | inactive
33 | CCCCCCCCCCCCCCCCSCC(COC)COP(=O)([O-])OCC[N+](C)(C)C (stereo not given) | inactive
34 | C=C1C(=O)O[C@H]2[C@H]1CC/C(C)=C\CC[C@@]1(C)O[C@@H]21 | inactive
35 | O=[n+]1ccn([O-])c2ccccc21 | inactive
36 | CC(/C=C/C=C(\C)C(=O)O[C@@H]1O[C@H](CO[C@@H]2O[C@H](CO)[C@@H](O)[C@H](O)[C@H]2O)[C@@H](O)[C@H](O)[C@H]1O)=C\C=C\C=C(C)\C=C\C=C(/C)C(=O)O[C@@H]1O[C@H](CO[C@@H]2O[C@H](CO)[C@@H](O)[C@H](O)[C@H]2O)[C@@H](O)[C@H](O)[C@H]1O | inactive
37 | CC(CCc1ccc(O)cc1)NCC(O)c1ccc(O)cc1 (stereo not given) | inactive
38 | CC(=O)O[C@]1(C(C)=O)CC[C@H]2[C@@H]3CCC4=CC(=O)CC[C@]4(C)[C@@]3(F)[C@@H](O)C[C@@]21C | inactive
39 | NCCCC[C@H](NC(=O)[C@@H]1CCCN1C(=O)[C@@H]1CSSC[C@H](NC(=O)CNC(=O)CNC(=O)CN)C(=O)N[C@@H](Cc2ccc(O)cc2)C(=O)N[C@@H](Cc2ccccc2)C(=O)N[C@@H](CCC(N)=O)C(=O)N[C@@H](CC(N)=O)C(=O)N1)C(=O)NCC(N)=O (H-GGGCYFQNCPKG-NH2; disulfide 4-9) | inactive
40 | CC(C(=O)O)c1ccc(N2Cc3ccccc3C2=O)cc1 (stereo not given) | inactive
